SMILES strings stand for the structures. Compounds without any hit were thinned out: in the full panel of roughly 83,000, 20% have a hit.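 Method: cells in 96-well plates; compound added at one concentration; 48 h incubation; percent growth measured; values under 10 scored active.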 The source made the active and inactive calls.

The subject of the assay is SF-539 CNS. Briefly: NCI-60 one-dose screen, 48 h (100 = growth as untreated, 0 = no growth, -100 = all killed). Particulars: 10 µM unless noted.
Turning to `CC(=O)O[C@H]1CC[C@@]2(C)C(=CC[C@H]3[C@@H]4C[C@@H](N5CC5)[C@H](C(C)=O)[C@@]4(C)CC[C@@H]32)C1`, the growth was 88.8% (inactive).
For the compound `CC(=O)O[C@H]1C(=O)[C@@]2(C)[C@H]([C@H](OC(=O)c3ccccc3)[C@]3(O)C[C@H](OC(=O)[C@H](OC(=O)OC[C@H]4COC(C)(C)O4)[C@@H](NC(=O)c4ccccc4)c4ccccc4)C(C)=C1C3(C)C)[C@]1(OC(C)=O)CO[C@@H]1C[C@@H]2O`, the growth was -13.3% (active).
As for `COC(=O)N[C@H]1CCc2c(Br)c(OC)c(OC)c(OC)c2-c2ccc(SC)c(=O)cc21`, the growth is -6.59% (active).
For `CC[C@H](C)[C@H](NC(=O)c1ccccn1)C(=O)N(C)[C@H](C[C@@H](OC(C)=O)c1nc(C(=O)N[C@@H](Cc2ccccc2)C[C@H](C)C(=O)OC)cs1)C(C)C`, the growth was -24% (active).
The figure for `Cc1cc(N(CCCl)CCCl)ccc1C=Nc1ccc(-c2csc(Cc3ccccc3)n2)cc1` is 49.3% (inactive); for `COC(=O)[C@]12CCC(C)(C)C[C@H]1[C@H]1C(=O)C[C@@H]3[C@@]4(C)C[C@@]5(CC(C)(C)[C@@H]4CC[C@@]3(C)[C@]1(C)CC2)OO[C@@](C)(C(F)(F)F)O5` it is 101% (inactive).
With `CN1CCC(c2c[nH]c3ccccc23)C1` (configuration not stated), the growth is 127% (inactive).
Regarding `CCC[CH2][Sn]([CH2]CCC)([CH2]CCC)[O]c1ccc(Cl)cc1Cl`, the growth was -83.4% (active).
The figure for `COC(=O)[C@H](C[C@H](Cc1ccccc1)NC(=O)c1csc([C@@H](C[C@H](C(C)C)N(C)C(=O)[C@@H](NC(=O)[C@H]2CCCCN2C)C(C)C)OC(C)=O)n1)NC(=O)OCc1ccccc1` is -21.7% [8.5 µM] (active).
Consider `C[n+]1c(/C=C/c2ccc(N(CCCl)CCCl)cc2)sc2ccccc21`, for which the growth is 45.4% (inactive).
To `CC[C@H](C)[C@H](NC(=O)C12C3C4C1C1C2C3C41NC(C)=O)C(=O)N(C)[C@H](C[C@@H](OC(C)=O)c1nc(C(=O)N[C@@H](Cc2ccccc2)C[C@H](C)C(=O)OC)cs1)C(C)C` (some centres not stated) belongs 5.34% (active).
On to `CCCCCN(CCCCC)CC(O)c1cc(Cl)ccc1OC` (configuration not stated), for which the growth is 53.2% (inactive).
For `C#Cc1ccc2c(c1)C(c1ccccc1)=NCC(=O)N2C`, the growth is 41.4% (inactive).
The figure for `CCOC(=O)CCN(C)C1=Nc2ccc(Cl)cc2C(c2ccccc2)=[N+]([O-])C1` is 107% (inactive); for `COC(=O)[C@@H](C)C[C@H](Cc1ccccc1)NC(=O)c1csc([C@@H](C[C@H](C(C)C)N(C)C(=O)[C@@H](NC(=O)CN(C)C)C2CC2)OC(C)=O)n1` it is 0.502% (active); for `COc1cc2c(c(OC)c1OC)-c1ccc([O-])c(=O)cc1[C@@H](NC(C)=O)CC2.COc1cc2c(c(OC)c1OC)-c1ccc([O-])c(=O)cc1[C@@H](NC(C)=O)CC2.[Cu+2]` it is -17.2% (active).
Turning to `COc1ccc(/C=C\c2cc(OC)c(OC)c(OC)c2)c(NS(=O)(=O)c2ccc(C)cc2)c1O`, the growth was 1.5% (active).
Regarding `C=C(C)[C@@]12OC3(/C=C/C=C/CCCCC)O[C@@H]1[C@@H]1[C@@H]4O[C@]4(CO)[C@@H](O)[C@]4(O)C(=O)C(C)=C[C@H]4[C@@]1(O3)[C@H](C)[C@H]2OC(=O)c1ccccc1`, the growth was 63.8% (inactive).
On to `CC(C)CCC1(CCCl)C(=O)NC(=O)NC1=O`, for which the growth is 100% (inactive).
With `C[C@@]1(CCCCCCCCCc2ccc(O)cc2)C[C@]2(C)OC(=O)C[C@@H]2OO1`, the growth was 139% (inactive).
The figure for `COC(=O)[C@@H](C)C[C@H](Cc1ccccc1)NC(=O)c1nc([C@@H](C[C@H](C(C)C)N(C)C(=O)[C@@H](NC(=O)[C@H]2CCCN2C)C(C)C)OC(C)=O)sc1C` is -8.41% (active); for `CCOP(=O)(NC[C@H]1O[C@](O)(CO)[C@@H](O)[C@@H]1O)OCC` it is 96.3% (inactive); for `O=C1CN=C(c2ccc(Cl)cc2)c2sccc2N1` it is 93.4% (inactive).
As to `COP(=O)(OC)C(O)c1ccc(Cl)cc1` (configuration not stated), the growth was 103% (inactive).
To `CNC(=O)Oc1ccc(N(C)C)cc1C(C)C` belongs 89.7% (inactive); to `CO[C@H](C(=O)O)[C@@H]1Cc2cc3cc(OC4CC(OC5CC(O)C(O)C(C)O5)C(O)C(C)O4)c(C)c(O)c3c(O)c2C(=O)[C@H]1OC1CC(OC2CC(OC3CC(C)(O)C(O)C(C)O3)C(O)C(C)O2)C(O)C(C)O1` (some centres not stated), -23.1% (active).
As for `CCOC(=O)N[C@H]1CCc2c(Br)c(OC)c(OC)c(OC)c2-c2ccc(SC)c(=O)cc21`, the growth is -31.9% (active).

Values taken from PubChem BioAssay (NCI).
